Results published in ChEMBL document CHEMBL1157539, “Thousands of chemical starting points for antimalarial lead identification” (Nature, 2010).

Legend:
Format in all cases: functional
Plasmodium falciparum [1] = assay: GSK_TCMDC: Inhibition of Plasmodium falciparum 3D7 in whole red blood cells, using parasite LDH activity as an index of growth. Test compounds present at 2uM
Plasmodium falciparum [2] = assay: GSK_TCMDC: Inhibition of Plasmodium falciparum Dd2 in whole red blood cells, using parasite LDH activity as an index of growth. Test compounds present at 2uM
HepG2 = assay: GSK_TCMDC: Percent inhibition of human HepG2 cell line. Test compounds present at 10uM.

Row | SMILES | Inhibition (Plasmodium falciparum [1]) [%] | Inhibition (Plasmodium falciparum [2]) [%] | Inhibition (HepG2) [%]
1 | O=C(/C=C/c1ccc(Cl)c(Cl)c1)NCCCCCN1CCC(NC(=S)Nc2ccc(Cl)cc2)CC1 | 99 | 41 | 62
2 | CC(C)CC(=O)Nc1cc(=O)[nH]c2nc(-c3ccccc3)nn12 | 89 | 85 | 0
3 | COc1cccc(Nc2nc(Nc3cccc(C#N)c3)cc(C(F)(F)F)n2)c1 | 99 | 45 | 15
4 | COc1ccc(-c2ncnc(C(F)(F)F)c2-c2ccc(Cl)cc2)c(O)c1 | 100 | 22 | 1
5 | Cc1ccc(-c2csc(C)n2)c(C)c1 | 98 | 0 | 12
6 | CCCC(CNCc1cccc(OCC)c1)CNc1cc(=O)c2ccccc2[nH]1 (configuration not stated) | 100 | 97 | 0
7 | Oc1ccc(Br)cc1-c1nc2ccc(Cl)cc2nc1-c1cc(Br)ccc1O | 100 | 64 | 0
8 | Cc1cc(OCC2CCCN(c3ncc(C(=O)NC4CC4)cc3Cl)C2)ccc1F (configuration not stated) | 88 | 68 | 3
9 | Cc1cc(N[C@@H](CC(C)C)C(=O)NCc2cccs2)nc(NCCc2ccccc2)n1.O=C(O)C(F)(F)F | 94 | 8 | 1
10 | COc1ccc(-c2cccc(NC(=O)c3cccc(C#N)c3)c2)cc1CN(C)CCN(C)C.O=C(O)C(F)(F)F | 99 | 21 | 0
11 | CN1CCN(Cc2cccc(-c3ccc4c(Nc5ccc(Oc6ccccc6)cc5)ccnc4c3)c2)CC1 | 100 | 100 | 41
12 | Fc1cccc(COc2ccc(Nc3ncnc4sc(C#Cc5ncc[nH]5)cc34)cc2Cl)c1 | 100 | 95 | 55
13 | O=C(/C=C/c1ccc(Cl)c(Cl)c1)NCCCCCN1CCC(NC(=O)Nc2ccc(F)cc2F)CC1 | 100 | 23 | 14
14 | O=C(/C=C/c1ccc(Cl)c(Cl)c1)NCCCCCCN1CCN(C(=O)Nc2cccc(Cl)c2)CC1 | 85 | 2 | 33
15 | Cl.FC(F)(F)c1ccccc1OCc1cc(-c2ccncc2)c(COc2ccccc2C(F)(F)F)cc1C1=CCNCC1 | 98 | 81 | 31
16 | O=C(NCCCN1CCCC1=O)NCc1ccccc1 | 99 | 4 | 8
17 | CN(C)CCOc1cc(NC(=O)Nc2ccc(-c3ccncc3)c(C(F)(F)F)c2)ccc1Cl | 100 | 79 | 36
18 | CN1CCN(Cc2cccc(-c3cc4nccc(Nc5ccc(Oc6ccccc6)cc5)c4cc3Cl)c2)CC1 | 100 | 96 | 10
19 | Clc1cc(Cl)c2c(c1)C(NCCCNc1nc3ccccc3[nH]1)CCO2 (configuration not stated) | 100 | 31 | 28
20 | CN1CCC(NCc2ccc(-c3ccc(S(=O)(=O)NCc4ccccc4)cc3)cc2)CC1.O=C(O)C(F)(F)F | 99 | 51 | 40
21 | Cl.O=C(O)CCCN1CCCC(=C(c2ccccc2)c2ccccc2)C1 | 82 | 2 | 0
22 | CCOC(=O)c1c(C)n(-c2ccccc2)c2ccc(O)cc12 | 100 | 87 | 0

Row | SMILES | Inhibition (Plasmodium falciparum [1]) [%] | Inhibition (Plasmodium falciparum [2]) [%] | Inhibition (HepG2) [%]
23 | c1cc(Cc2ccc(Nc3c4ccccc4nc4ccccc34)cc2)cc(Nc2c3ccccc3nc3ccccc23)c1 | 100 | 100 | 91
24 | O=C(NCCc1ccc(F)cc1)c1ccc(N2CCN(c3ccncc3)CC2)nc1.O=C(O)C(F)(F)F | 88 | 3 | 1
25 | CCCCCC(C)C(C)c1cc(O)c2c(c1)OC(C)(C)CC2c1cc[n+]([O-])cc1 (configuration not stated) | 96 | 7 | 0
26 | CC(CNC(=O)[C@H]1CNCCN1C(=O)CCCc1ccccc1)c1ccccc1.O=C(O)C(F)(F)F (some centres not stated) | 94 | 1 | 12
27 | O=C(O[C@@H]1CN[C@H](C#Cc2cc3c(Nc4ccc5c(cnn5Cc5ccccc5)c4)ncnc3s2)C1)N1CCCC1 | 99 | 87 | 8
28 | Cl.N=C(N)c1ccc2[nH]c(SCc3ccccc3)nc2c1 | 97 | 100 | 0
29 | COc1ccc(NC(=O)Nc2cccc(-c3cccc(-c4nc5cccc(C)c5[nH]4)c3)c2)cc1 | 100 | 43 | 0
30 | O=C(Nc1ccc(C(F)(F)F)cc1)NC1CCN(c2ccnc3ccccc23)C1.O=C(O)C(F)(F)F (configuration not stated) | 100 | 89 | 13
31 | O=[N+]([O-])c1nc(Br)n(Cc2ccc(Cl)cc2)n1 | 96 | 95 | 0
32 | Cc1nc(NCCc2c[nH]cn2)cc(NCc2ccccc2)n1 | 100 | 5 | 5
33 | CNCCNCc1cccc(-c2ccc(-c3nc4cc(C(F)(F)F)ccc4[nH]3)cc2)c1.O=C(O)C(F)(F)F | 100 | 92 | 21
34 | Fc1cccc(C=NN=c2cc[nH]c3ccc(C(F)(F)F)cc23)c1 | 100 | 97 | 0
35 | CCN(CC)CCNc1ccnc2[nH]c3ccc(Cl)cc3c12 | 100 | 92 | 3
36 | Cc1ccc(CON2C(=N)N=C(N)NC2(C)C)cc1C.Cl | 92 | 88 | 64
37 | Cc1cc2nc(N/C(N)=N/C(=O)NC3CCCCC3)nc(C)c2cc1C | 94 | 98 | 20
38 | O=C(NCCCCN1CCC(c2ccc3c(c2O)CCCC3)CC1)c1ccc(-c2ccc(Cl)cc2)cc1 | 98 | 72 | 97
39 | Br.CC1(C)NC(N)=NC(=N)N1OCCCc1c(Cl)cccc1Cl | 95 | 97 | 71
40 | Clc1ccc(-c2cc(-c3csc(NCCN4CCOCC4)n3)on2)c(Cl)c1 | 97 | 86 | 39
41 | CC(=O)Nc1ccc(OCCN(Cc2ccccc2OC(F)(F)F)c2ccc(C(F)(F)F)c(C#N)c2)c(Cl)c1 | 96 | 96 | 8
42 | O=C(NC(c1ccccc1)c1ccc2cccnc2c1O)c1ccccc1 (configuration not stated) | 94 | 63 | 53
43 | Cc1csc2nc(-c3ccccn3)nc(Nc3ccncn3)c12.O=C(O)C(F)(F)F | 97 | 85 | 47
44 | CC(C)(NCc1ncc[nH]1)c1nc(-c2ccc(Cl)c(O)c2)c(-c2ccncc2)[nH]1.Cl | 95 | 97 | 42

Row | SMILES | Inhibition (Plasmodium falciparum [1]) [%] | Inhibition (Plasmodium falciparum [2]) [%] | Inhibition (HepG2) [%]
45 | COc1cc(C)nc2ccc(NC(=O)c3cc(C(F)(F)F)cc(C(F)(F)F)c3)cc12.Cl | 100 | 99 | 16
46 | Fc1ccc2[nH]c(-c3cccc(-c4ccc(CNCCc5ccncc5)cc4)c3)nc2c1.O=C(O)C(F)(F)F | 99 | 100 | 44
47 | COc1cccc(-c2nn(C)c3sc(C(=O)Nc4cccnc4)cc23)c1 | 86 | 34 | 1
48 | Cc1cccc2nc(-c3cccc(-c4cccc(NC(=O)CN5CCN(C)CC5)c4)c3)[nH]c12 | 100 | 99 | 76
49 | CCc1c(C)nc(-n2nc(C)cc2NC(=O)C2c3ccccc3Oc3ccccc32)[nH]c1=O | 89 | 80 | 37
50 | COc1cc(Nc2nccc(NCC(O)c3ccc(C(F)(F)F)cc3)n2)cc(OC)c1OC (configuration not stated) | 91 | 14 | 45
51 | O=C(NCCN1CCOCC1)c1ccc(N2CCC(Oc3ccc4ccccc4c3)CC2)nc1 | 92 | 30 | 1
52 | CC(C)(C)c1ccc(CN2CCC(CNC(=O)c3cc(-c4ccccc4F)cs3)C2)cc1.O=C(O)C(F)(F)F (configuration not stated) | 100 | 98 | 46
53 | COc1cccc(NC(=O)c2cc(Br)cc(N3CCN(c4ccncc4)CC3)c2)c1.O=C(O)C(F)(F)F | 100 | 79 | 30
54 | CC(C)(C)c1ccc(CNC(=O)/C=C/c2ccc(CNC3CCNCC3)cc2)cc1 | 96 | 21 | 6
55 | CCN(CCCN1CCCCC1)c1cc(C)nc(Nc2cccc3c2CCCC3)n1.O=C(O)C(F)(F)F | 92 | 46 | 60
56 | O=C(NCCN1CCCC1)c1cccc(-c2ccc(-c3nc4ccccc4[nH]3)s2)c1 | 96 | 13 | 27
57 | CCCCNCC(O)COc1ccccc1-c1ccc(N/N=C/c2cccc3ccccc23)nn1 (configuration not stated) | 99 | 8 | 38
58 | COc1ccc(CC(=O)NC(CCN2CCC3(CC2)CN(S(C)(=O)=O)c2ccccc23)c2ccc(Cl)c(Cl)c2)cc1OC (configuration not stated) | 92 | 77 | 10
59 | CCOc1ccc(C(Cc2ccccc2)NC(=O)c2cccnc2)cc1OCC (configuration not stated) | 100 | 98 | 0
60 | O=C(O)C(F)(F)F.OCCN1CCN(Cc2cccc(-c3ccc(-c4nc5cc(C(F)(F)F)ccc5[nH]4)cc3)c2)CC1 | 100 | 85 | 19
61 | CO.Cc1nc(N)nc(N)c1OCc1cccc2c1ccc1ccccc12.Cl | 95 | 16 | 54
62 | COc1ccc(C2N=C(N)N=C(N)N2OCc2ccccc2)cc1OC.Cl (configuration not stated) | 95 | 2 | 1
63 | Cc1ccc(NC(=O)NC2CCN(CCCCCNC(=O)C3CC3c3ccc(Cl)c(Cl)c3)CC2)cc1 (configuration not stated) | 100 | 19 | 35
64 | COc1ccc(NC(=O)NC2CCN(c3ccnc4ccccc34)C2)cc1.O=C(O)C(F)(F)F (configuration not stated) | 94 | 0 | 3
